Measured values as given in PubChem BioAssay (Tox21).
Records with an inconclusive call do not appear. Activity calls are given as the source filed them. Unless noted, calls come from the whole dose curve; as a rule, active = well fitted curve in the direction sought with a large enough effect in the repeat runs; inconclusive = weak or mixed curves; inactive = no such curve, though single readings can be large; an effect the other way counts as inactive or inconclusive.

Assays:
[1] = A CellTox Green Cytotoxicity Assay to monitor cytotoxicity in HEK293 cells - 32 hour (AID 1224881); note: nearly all actives have a fitted effect of over 40% in size
Outline: (§1)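 HEK293 cells premixed with CellTox Green dye were seeded at 600 cells/well and left 5 h at 37 C/5% CO2 before pin transfer of 23 nL compound in DMSO. Fluorescence from dye bound to dead-cell DNA was read during 40 h treatment.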

[2] = A CellTox Green Cytotoxicity Assay to monitor cytotoxicity in HepG2 cells - 0 hour (AID 1224882); note: nearly all actives have a fitted effect of over 35% in size
Outline: (§2)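 HepG2 cells were seeded together with the CellTox Green dye at 600 cells/well, left 5 h at 37 C/5% CO2, then given compounds in DMSO. Fluorescence from dye bound to dead-cell DNA was read repeatedly over 40 h of treatment at 37 C.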

[3] = A CellTox Green Cytotoxicity Assay to monitor cytotoxicity in HepG2 cells - 32 hour (AID 1224883); note: nearly all actives have a fitted effect of over 50% in size
Outline: as §2

[4] = A CellTox Green Cytotoxicity Assay to monitor cytotoxicity in HEK293 cells - 8 hour (AID 1224884); note: nearly all actives have a fitted effect of over 35% in size
Outline: as §1

[5] = qHTS RealTime-Glo MT Cell Viability Assay in HepG2 cells - 16 hour (AID 1224885); note: nearly all actives have a fitted effect of over 50% in size
Outline: (§3)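 Tox21 10K library screened in qHTS format on HepG2 cells carrying RealTime-Glo reagents. Compounds were added after a 5 h preincubation, and the luminescent signal from continuous culture was measured repeatedly during 40 h treatment.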

[6] = qHTS RealTime-Glo MT Cell Viability Assay in HEK293 cells - 24 hour (AID 1224886); note: top concentration of the series differs between compounds; nearly all actives have a fitted effect of over 50% in size
Outline: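 Luminescence generated by NanoLuc from substrate produced by living HEK293 cells served as the viability signal. Each value reflects the reading at its stated time point during continuous 40 h compound exposure at 37 C.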

[7] = qHTS RealTime-Glo MT Cell Viability Assay in HEK293 cells - 8 hour (AID 1224887); note: top concentration of the series differs between compounds; nearly all actives have a fitted effect of over 50% in size
Outline: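 HEK293 cells mixed with RealTime-Glo reagents (NanoLuc plus cell-permeant prosubstrate) at 600 cells/well, preincubated 5 h at 37 C/5% CO2, then given 23 nL compound in DMSO. Nonlytic luminescence from viable cells was read at 0, 8, 16, 24, 32 and 40 h.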

[8] = A CellTox Green Cytotoxicity Assay to monitor cytotoxicity in HEK293 cells - 16 hour (AID 1224888); note: nearly all actives have a fitted effect of over 35% in size
Outline: as §1

[9] = qHTS RealTime-Glo MT Cell Viability Assay in HepG2 cells - 0 hour (AID 1224889); note: nearly all actives have a fitted effect of over 50% in size
Outline: as §3

[10] = A CellTox Green Cytotoxicity Assay to monitor cytotoxicity in HepG2 cells - 8 hour (AID 1224890); note: nearly all actives have a fitted effect of over 45% in size
Outline: as §2

[11] = qHTS assay to identify small molecule antagonists of the estrogen receptor alpha (ER-alpha) signaling pathway using the BG1 cell line in the presence of 0.1 nM 17-beta-estradiol - cell viability counter screen (AID 1259241); note: nearly all actives have a fitted effect of over 40% in size
Outline: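 Cytotoxicity counter-screen: live-cell protease activity measured by fluorescence (30 min reagent step) in the same wells. Cells were VM7Luc4E2 with endogenous ER-alpha and ERE-driven luciferase, treated 22 hr at 37C alongside 0.1 nM 17beta-estradiol final.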

[12] = qHTS assay to identify small molecule antagonists of the androgen receptor (AR) signaling pathway using the MDA cell line in the presence of 0.5 nM R1881 - cell viability counter screen (AID 1259242); note: nearly all actives have a fitted effect of over 45% in size
Outline: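 MDA-kb2 cells (human breast carcinoma, stably carrying MMTV-luciferase reporter) were exposed to compounds with 0.5 nM R1881 (final) for 16 hr at 37C, 0% CO2; viability then read as live-cell protease fluorescence (CellTiter-Fluor, 30 min) in the same wells.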

[13] = target: Androgen receptor (Homo sapiens) (UniProt P10275); experiment: qHTS assay to identify small molecule antagonists of the androgen receptor (AR) signaling pathway using the MDA cell line in the presence of 0.5 nM R1881 (AID 1259243); note: nearly all actives have a fitted effect of over 50% in size
Sequence of Androgen receptor (Homo sapiens) (P10275 whole entry, looked up): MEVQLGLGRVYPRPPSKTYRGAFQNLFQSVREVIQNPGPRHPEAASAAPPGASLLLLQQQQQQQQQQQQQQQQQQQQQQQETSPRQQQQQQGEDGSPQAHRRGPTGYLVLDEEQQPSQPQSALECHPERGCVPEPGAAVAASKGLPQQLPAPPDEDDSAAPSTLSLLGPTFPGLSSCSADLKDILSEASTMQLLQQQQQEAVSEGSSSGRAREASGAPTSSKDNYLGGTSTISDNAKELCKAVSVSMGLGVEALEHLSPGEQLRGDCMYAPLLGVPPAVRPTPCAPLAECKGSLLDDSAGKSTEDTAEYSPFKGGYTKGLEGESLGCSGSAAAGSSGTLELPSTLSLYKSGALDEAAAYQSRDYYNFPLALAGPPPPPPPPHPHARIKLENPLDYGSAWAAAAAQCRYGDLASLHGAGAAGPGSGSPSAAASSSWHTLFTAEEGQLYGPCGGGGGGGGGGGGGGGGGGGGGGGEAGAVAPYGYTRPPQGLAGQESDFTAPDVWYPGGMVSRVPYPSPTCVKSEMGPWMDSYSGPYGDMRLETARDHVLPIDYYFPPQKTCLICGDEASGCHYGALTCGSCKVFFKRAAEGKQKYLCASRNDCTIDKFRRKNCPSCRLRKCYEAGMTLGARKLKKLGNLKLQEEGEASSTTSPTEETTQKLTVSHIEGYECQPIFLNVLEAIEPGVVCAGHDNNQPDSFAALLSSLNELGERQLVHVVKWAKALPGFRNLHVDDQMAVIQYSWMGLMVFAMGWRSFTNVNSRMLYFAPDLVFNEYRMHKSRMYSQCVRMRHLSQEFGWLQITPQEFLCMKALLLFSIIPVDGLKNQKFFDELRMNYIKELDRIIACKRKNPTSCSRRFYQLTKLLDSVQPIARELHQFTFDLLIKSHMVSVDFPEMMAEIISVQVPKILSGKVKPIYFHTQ
Outline: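 MDA-kb2 human breast carcinoma cells carrying an MMTV-luciferase reporter (AR- and GR-responsive) were plated, rested 5 hr at 37C, dosed with compounds, then stimulated with 0.5 nM R1881 (final) for 16 hr; luminescence was read after ONE-Glo.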

[14] = target: Estrogen receptor (Homo sapiens) (UniProt P03372); experiment: qHTS assay to identify small molecule antagonists of the estrogen receptor alpha (ER-alpha) signaling pathway using the BG1 cell line in the presence of 0.1 nM 17-beta-estradiol (AID 1259244); note: nearly all actives have a fitted effect of over 50% in size
Sequence of Estrogen receptor (Homo sapiens) (P03372 whole entry, looked up): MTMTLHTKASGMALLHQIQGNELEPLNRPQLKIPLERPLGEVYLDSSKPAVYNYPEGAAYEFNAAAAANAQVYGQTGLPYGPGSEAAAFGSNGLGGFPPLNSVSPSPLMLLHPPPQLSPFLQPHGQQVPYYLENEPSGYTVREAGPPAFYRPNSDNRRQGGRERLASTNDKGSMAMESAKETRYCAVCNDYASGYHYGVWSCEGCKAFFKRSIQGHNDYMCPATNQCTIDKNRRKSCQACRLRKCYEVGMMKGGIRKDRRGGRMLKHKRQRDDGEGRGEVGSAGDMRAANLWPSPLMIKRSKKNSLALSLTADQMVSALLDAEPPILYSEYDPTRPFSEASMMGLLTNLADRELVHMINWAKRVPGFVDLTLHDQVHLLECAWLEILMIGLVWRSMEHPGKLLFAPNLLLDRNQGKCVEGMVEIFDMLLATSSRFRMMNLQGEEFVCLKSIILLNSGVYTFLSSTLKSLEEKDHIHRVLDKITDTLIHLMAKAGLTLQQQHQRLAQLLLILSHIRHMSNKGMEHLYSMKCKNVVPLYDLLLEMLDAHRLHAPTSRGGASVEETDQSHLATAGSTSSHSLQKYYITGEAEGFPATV
Outline: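 VM7Luc4E2 cells (endogenous full-length ER-alpha, stable 4xERE-luciferase) were grown 5 days in phenol red-free medium with charcoal-stripped FBS, then exposed 22 h at 37C to compounds plus 0.1 nM (final) 17beta-estradiol; ONE-Glo luminescence read-out.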

[15] = qHTS assay to identify small molecule HDAC inhibitors (AID 1259364); note: top concentration of the series differs between compounds; nearly all actives have a fitted effect of over 45% in size
Outline: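 Wild-type HCT-116 cells were plated overnight, exposed to compounds for 2 h at 37 °C, then given HDAC-Glo class I/II luminogenic reagent for 30 min at room temperature before luminescence was read.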

[16] = qHTS assay to identify small molecule HDAC inhibitors - cell viability counter screen (AID 1259365)
Outline: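 CellTiter-Glo luminescence (30 min, room temperature) reported viability after a 2 h compound exposure at 37 C. Cells: wild-type HCT-116, 1,500 per well, seeded the night before.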

[17] = qHTS assay to identify small molecule antagonists of the sonic hedgehog signaling (Shh) pathway - cell viability counter screen (AID 1259367); note: nearly all actives have a fitted effect of over 55% in size
Outline: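 After a 4 hr settling period, 3T3 Gli1-Luc cells were treated with DMSO-dissolved chemicals and conditioned medium, kept 24 hr at 37C in 5% CO2, and assayed for viability by CellTiter-Fluor fluorescence following 1 hr reagent incubation.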

[18] = qHTS assay to identify small molecule agonists of the sonic hedgehog signaling (Shh) pathway (AID 1259368; calls by dose curve; note: series mostly up to about 92 µM; nearly all actives have a fitted effect of over 15% in size)
Outline: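 NIH/3T3-derived 3T3Gli1-Luc cells carrying a stably integrated Gli1 response element–firefly luciferase reporter were plated, left 4 hr at 37 C, then given compounds in DMSO for 24 hr. Luminescence was read 30 min after adding luciferase reagent.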

[19] = qHTS assay to identify small molecule agonists of the sonic hedgehog signaling (Shh) pathway - cell viability counter screen (AID 1259366); note: nearly all actives have a fitted effect of over 50% in size
Outline: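 Cytotoxicity counter screen: CellTiter-Fluor reagent added after 23 h compound exposure, then 1 h at 37C and fluorescence read. Cells were 3T3 Gli1-Luc, seeded 2,000 per well and dosed 4 h post-plating.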

[20] = qHTS assay to identify small molecule phospholipidosis (PLD) inducers (AID 1259344; active = well fitted curve in the direction sought with a large enough effect; an effect the other way counts as inactive or inconclusive)
Outline: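 HepG2 cells grown on collagen I take up LipidTOX Red while exposed to compound for 24 h; after fixation they are imaged at 20x and pit metrics are extracted.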

Measured: Potency

Cc1cc(S(=O)(=O)O)c(N)cc1Cl
not listed: [19] | [20]
inactive: all other assays above

CCCOCCC
not listed: [13] | [20]
inactive: all other assays above

CCOc1ccc(OCC)c(Cl)c1
not listed: [13] | [20]
inactive: all other assays above

NC(=O)NS(=O)(=O)c1ccc(Cl)cc1
not listed: [20]
inactive: all other assays above

C=CCc1cc(OC)c(O)c(C(=O)NCCO)c1
not listed: [13] | [19]
inactive: all other assays above

FC(F)(F)c1ccccc1
not listed: [13] | [18] | [20]
inactive: all other assays above

FC(F)(F)C(F)(F)C(F)(F)C(F)(F)C(F)(F)C(F)(F)C(F)(F)C(F)(F)Br
not listed: [13]
inactive: all other assays above
